# Inconclusive results are not listed. Some structures have more than one record in an assay (separate samples or runs), and their calls can disagree. The source made the active and inactive calls. Rule for the calls, unless noted: active = hit-call score of the fitted dose curve at least 0.9, where 1 is the maximum; inactive = score below 0.9.
# Key:
# [1] = CCTE_Shafer_MEA_acute_AB: CCTE's Alamar Blue Assay for Cytotoxicity in the Neural Acute Assay, Shafer Lab (AID 2284069; active = hit-call score of the fitted dose curve at least 0.9, where 1 is the maximum;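 note: active compounds lower the viability signal compared with DMSO wells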)
# How it was run: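 Read-out: resazurin fluorescence (ex 544, em 590 nm) after CTB reagent at 1:6 dilution in fresh media. Cells: primary rat cortical neuron networks, DIV 13 or 15, chemically exposed on MEA plates; DMSO as negative control/baseline.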
# [2] = CCTE_Shafer_MEA_acute_LDH: CCTE's Lactate Dehydrogenase Assay for Cytotoxicity in the Neural Acute Assay, Shafer Lab (AID 2284086; active = hit-call score of the fitted dose curve at least 0.9, where 1 is the maximum;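 note: active means LDH release rises above DMSO vehicle level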)
# How it was run: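 Medium collected from MEA wells of primary rat cortical cultures (DIV 13 or 15) immediately after 40 min chemical exposure is assayed spectrophotometrically for lactate dehydrogenase activity. Endpoint fitted in positive direction versus DMSO.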
# [3] = CCTE_Shafer_MEA_dev_AB: CCTE's Alamar Blue Assay for Cytotoxicity in the Neural Network Formation Assay, Shafer Lab (AID 2284083; active = hit-call score of the fitted dose curve at least 0.9, where 1 is the maximum;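 note: resazurin reduction fluorescence as viability of cultured neurons; twelve days of exposure from plating with re-dosing on DIV 5 and 9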)
# How it was run: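 Rat cortical primary cultures, 1.5 x 10^5 cells/well on MEA; continuous compound exposure over 12 days of network development, re-dosed with full medium change DIV 5 and 9. Alamar Blue fluorescence; loss of signal = cytotoxicity vs DMSO baseline.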
# [4] = CCTE_Shafer_MEA_dev_mutual_information_norm: CCTE's Neural Network Formation Assay for Mutual Information Normalization, Shafer Lab (AID 2284091);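 for AC50: mutual information between electrodes summarised as area under curve across four recording days; potency is for a decrease in mutual information relative to DMSO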
# How it was run: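 Neurons from rat cortex were seeded at 1.5 x 10^5 cells/well onto PEI-coated MEAs in a laminin drop, then exposed to compound from day 0 for twelve days. Network recordings on four days gave mutual information, summarised by AUC relative to DMSO.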
# [5] = CCTE_Shafer_MEA_dev_correlation_coefficient_mean: CCTE's Neural Network Formation Assay for Mean Correlation Coefficient, Shafer Lab (AID 2284093);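 for AC50: well mean pairwise spike train correlation integrated as AUC over recording days 5 to 12; potency fitted for loss of correlation relative to DMSO vehicle wells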
# How it was run: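 Rat cortical cultures, 1.5 x 10^5 cells/well, dosed from day 0 for 12 days. Spontaneous spikes recorded DIV 5/7/9/12; electrode-pair correlation coefficients averaged, AUC taken. Fit in loss direction vs DMSO.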
# [6] = IUF_NPC1b_proliferation_BrdU_72hr: Leibniz Research Institute for Environmental Medicine (IUF) 72-hour Neural Progenitor Cell Bromodeoxyuridine (BrdU) Proliferation Assay (NPC1b) (AID 2284207)
# How it was run: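 Luminescent BrdU ELISA measured DNA synthesis during the last 16 h of a 72 h exposure of primary human neural progenitor spheres grown with EGF and FGF. Signal was fitted relative to DMSO controls.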
# [7] = IUF_NPC1a_proliferation_area_72hr: Leibniz Research Institute for Environmental Medicine (IUF) 72-hour Neural Progenitor Cell Proliferation Area Assay (NPC1a) (AID 2284208)
# How it was run: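 hNPC spheres (human fetal cortex, GW 16-19), one per poly-Hema U-bottom well; EGF+FGF medium; dosed day 0, no re-dosing; 72 h, 37C, 5% CO2; phase-contrast sphere area; DMSO = baseline; minus-GF = positive ctrl.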
# [8] = IUF_NPC1_viability_72hr: Viability Assessment at 72 hours in the Leibniz Research Institute for Environmental Medicine (IUF) Neural Progenitor Cell Proliferation Assay (NPC1) (AID 2284209)
# How it was run: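 Spheres of primary human neural progenitors were plated singly in proliferation medium and treated for 72 h. Mitochondrial reduction of resazurin was then measured by fluorescence and analysed against DMSO controls.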
# [9] = CCTE_Mundy_HCI_Cortical_Synap_Neur_Matur_NeuriteSpotCountPerNeuriteLength: CCTE's Synaptogenesis and Neurite Maturation Assay in rat cortical cells for Neurite Spot Count per Neurite Length, Mundy Lab (AID 2284210)
# How it was run: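 Read-out: synaptophysin puncta counted along MAP2-stained neurites, normalised to neurite length, by automated high-content imaging. Rat cortical cells; AraC DIV 5; chemical dosing DIV 7; termination DIV 12. DMSO baseline.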
# [10] = CCTE_Mundy_HCI_Cortical_Synap_Neur_Matur_BPCount: CCTE's Synaptogenesis and Neurite Maturation Assay in rat cortical cells for Branch Point Count, Mundy Lab (AID 2284211)
# How it was run: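 HCI read-out of branch points from MAP2/synaptophysin/Hoechst immunofluorescence; rat cortical cultures, AraC DIV 5, dosing DIV 7, fixed DIV 12; fit in positive direction vs DMSO baseline.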
# [11] = CCTE_Mundy_HCI_Cortical_NOG_NeuriteCount: CCTE's Neurite Outgrowth Assay in rat cortical cells for Neurite Count, Mundy Lab (AID 2284212);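 note: cells fixed about two days after chemical exposure began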
# How it was run: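 Rat cortical primary cells; compound added 2 h post-plating, 1/10 dilution of working solution. Anti-betaIII-tubulin/AF488 ICC; ArrayScan neurite count vs DMSO.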
# [12] = CCTE_Mundy_HCI_Cortical_NOG_NeuriteLength: CCTE's Neurite Outgrowth Assay in rat cortical cells for Neurite Length, Mundy Lab (AID 2284213)
# How it was run: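 First, rat primary cortical cells were plated and, 2 h later, given test chemical as a 1/10 dilution. Finally, βIII-tubulin immunostaining enabled automated imaging of neurite length.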
# [13] = CCTE_Mundy_HCI_Cortical_Synap_Neur_Matur_NeuriteLength: CCTE's Synaptogenesis and Neurite Maturation Assay in rat cortical cells for Neurite Length, Mundy Lab (AID 2284214)
# How it was run: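 Cultures of rat primary cortical cells received chemical at DIV 7 and were fixed at DIV 12, after glial arrest with AraC at DIV 5. Neurite length was measured by automated imaging of MAP2 immunofluorescence.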
# [14] = CCTE_Mundy_HCI_Cortical_Synap_Neur_Matur_NeuriteSpotCountPerNeuron: CCTE's Synaptogenesis and Neurite Maturation Assay in rat cortical cells for Neurite Spot Count per Neuron Count, Mundy Lab (AID 2284215)
# How it was run: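 Read-out: neurite-associated synaptophysin puncta per neuron, imaged by high-content analysis after MAP2, synaptophysin and Hoechst staining. Rat primary cortical cultures, dosed DIV 7 through DIV 12; DMSO served as baseline.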
# [15] = CCTE_Mundy_HCI_Cortical_Synap_Neur_Matur_SynapseCount: CCTE's Synaptogenesis and Neurite Maturation Assay in rat cortical cells for Synapse Count, Mundy Lab (AID 2284218)
# How it was run: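 Cells were plated, allowed 2 hr to attach, treated with AraC at DIV 5, then exposed to chemicals from DIV 7 until DIV 12. After fixation and MAP2/synaptophysin immunolabelling, synapses per neuron were quantified by automated imaging against DMSO.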
# [16] = CCTE_Shafer_MEA_dev_LDH: CCTE's Lactate Dehydrogenase Assay for Cytotoxicity in the Neural Network Formation Assay, Shafer Lab (AID 2284068; active = hit-call score of the fitted dose curve at least 0.9, where 1 is the maximum;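 note: exposure for twelve days from plating with re-dosing on DIV 5 and 9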)
# How it was run: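 Rat cortical primary neurons, MEA culture; dosing day 0–12, full medium plus compound exchange DIV 5, 9. Read-out: LDH enzyme activity, spectrophotometric. DMSO = negative control/baseline; signal loss → cytotoxicity.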
# [17] = TAMU_PeakParms_SingleDonor1434_Chronotropy: Texas A&M University (TAMU) 1.5-hr Human Induced Pluripotent Stem Cell (iPSC)-derived Cardiomyocytes Calcium (Ca+2) Flux Assay for Cardiotoxicity: Chronotropy (changes in peak frequency) (AID 2284217); conditions: actives raise or lower the signal
# How it was run: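 iPSC-CMs, donor 1434; 4 conc (0.2–100 uM), 0.5% v/v DMSO, 90 min, 37C/5% CO2; Ca2+ flux fluorescence → peak.freq.avg; peak.freq.avg = 0 dropped; bidirectional fit vs DMSO; EC05 POD.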
# [18] = UKN5_HCS_SBAD2_cell_viability: Viability Assessment in the University of Konstanz (UKN) Leist Lab Neurite Outgrowth Assay in human iPSC-derived immature Dorsal Root Ganglia Neurons (UKN5) (AID 2284056)
# How it was run: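 iPSC-derived immature peripheral neurons (SBAD2) seeded on Matrigel with CHIR99021, SU5402 and DAPT, dosed 1 h later for 24 h. Viability from Hoechst H-33342 and calcein-AM live staining, high-content imaging; bidirectional fit versus DMSO.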
# [19] = UKN5_HCS_SBAD2_neurite_outgrowth: University of Konstanz (UKN) Leist Lab Neurite Outgrowth Assay in human iPSC-derived immature Dorsal Root Ganglia Neurons (UKN5) (AID 2284070); conditions: actives raise or lower the signal
# How it was run: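 Thaw, seed on Matrigel (100.000 cells/cm2), dose 1 h later; at 23 h live-stain with H-33342 and calcein-AM for 60 min; image at 24 h. Neurite area fitted bidirectionally vs DMSO.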
# [20] = CCTE_Mundy_HCI_hN2_NOG_NeuriteCount: CCTE's Neurite Outgrowth Assay in human hN2 cells for Neurite Count, Mundy Lab (AID 2284219; active = hit-call score of the fitted dose curve at least 0.9, where 1 is the maximum)
# How it was run: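 In this morphology assay, hNP1-derived neurons received test chemical 2 h post-plating and were fixed two days later in warm paraformaldehyde/sucrose containing Hoechst 33342. Neurites, labelled by rabbit anti-βIII-tubulin (1:800) and Alexa Fluor-488 (1:500), were counted automatically.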
structure (smiles),measurement,setting,value
CC(C)(C)c1cc(O)c(C(C)(C)C)cc1O,outcome,[1],inactive
same,outcome,[2],inactive
OC[C@@H](O)[C@@H](O)[C@H](O)[C@H](O)CO,AC50,[3],437 nM (active)
same,outcome,[4],inactive
same,outcome,[5],inactive
same,outcome,[6],inactive
same,outcome,[7],inactive
same,outcome,[8],inactive
same,outcome,[9],inactive
same,outcome,[10],inactive
same,outcome,[11],inactive
same,outcome,[12],inactive
same,outcome,[13],inactive
same,outcome,[14],inactive
same,AC50,[15],64.8 nM (active)
FC(F)(F)C(F)(F)C(F)(F)C(F)(F)C(F)(F)C(F)(F)CCI,outcome,[1],inactive
same,outcome,[3],inactive
same,outcome,[4],inactive
same,outcome,[5],inactive
C[Si]1(C)O[Si](C)(C)O[Si](C)(C)O[Si](C)(C)O1,outcome,[2],inactive
same,outcome,[4],inactive
same,outcome,[5],inactive
same,outcome,[6],inactive
same,outcome,[7],inactive
same,outcome,[8],inactive
same,outcome,[9],inactive
same,outcome,[10],inactive
same,outcome,[11],inactive
same,outcome,[12],inactive
same,outcome,[13],inactive
same,outcome,[14],inactive
same,outcome,[15],inactive
NCC1(Cc2noc(=O)[nH]2)CCCCC1,outcome,[2],inactive
COc1ccc(S(=O)(=O)N2C(=O)[C@@](c3ccccc3OC)(N3C[C@H](O)C[C@H]3C(=O)N(C)C)c3cc(Cl)ccc32)c(OC)c1,outcome,[1],inactive
same,outcome,[2],inactive
CC(C)c1ccc(C(=O)N=C(N)N)cc1S(C)(=O)=O,outcome,[16],inactive
same,outcome,[3],inactive
same,outcome,[4],inactive
same,outcome,[5],inactive
Clc1cc(Cl)c(Cl)cc1Cl,outcome,[1],inactive
COc1ccc2c(c1)c(CC(=O)O)c(C)n2C(=O)c1ccc(Cl)cc1,outcome,[1],inactive
same,outcome,[2],inactive
CCOc1ccc2c(c1)C(C)=CC(C)(C)N2,outcome,[17],inactive
CCCCCCCCCCCCCCCCCC(=O)O,outcome,[1],inactive
CCOC(=O)C(C)(C)Oc1ccc(Cl)cc1,outcome,[1],inactive
same,outcome,[2],inactive
COC(=O)c1ccc(O)cc1,AC50,[17],50000 nM (active)
Cc1ccc2ncccc2c1,outcome,[1],inactive
Cc1cc(=O)[nH]c(=S)[nH]1,outcome,[3],inactive
same,outcome,[4],inactive
same,outcome,[5],inactive
CN1CCCC1=O,outcome,[2],inactive
c1cc(-c2ccncc2)ccn1,outcome,[1],inactive
same,outcome,[2],inactive
C=CCc1ccc(O)c(OC)c1,outcome,[16],inactive
same,outcome,[1],inactive
same,outcome,[3],inactive
same,outcome,[2],inactive
same,outcome,[4],inactive
same,outcome,[5],inactive
Nc1ccc2c(c1)C(=O)c1ccccc1C2=O,outcome,[2],inactive
NS(=O)(=O)c1cc2c(cc1Cl)NCNS2(=O)=O,outcome,[1],inactive
same,outcome,[2],inactive
CC(=O)Oc1ccccc1C(=O)O,outcome,[18],inactive
same,outcome,[16],inactive
same,outcome,[19],inactive
same,outcome,[3],inactive
same,AC50,[4],15000 nM (active)
same,outcome,[4],inactive
same,outcome,[5],inactive
same,AC50,[6],725 nM (active)
same,outcome,[7],inactive
same,outcome,[8],inactive
same,outcome,[9],inactive
same,outcome,[10],inactive
same,outcome,[11],inactive
same,outcome,[12],inactive
same,outcome,[13],inactive
same,outcome,[14],inactive
same,outcome,[17],inactive
same,outcome,[15],inactive
CNCc1cc(F)ccc1Oc1ccc(Cl)c(Cl)c1,outcome,[1],inactive
same,outcome,[2],inactive
O=C(O)CCCCC(=O)O,outcome,[2],inactive
same,outcome,[17],inactive
Cc1ccc(C)c(O)c1C,outcome,[1],inactive
Nc1ccccc1N,outcome,[1],inactive
same,outcome,[2],inactive
Cc1ccc(C(C)C)c(O)c1,outcome,[1],inactive
CCCCCCCCCCO,outcome,[2],inactive
CCCc1cc(=O)[nH]c(=S)[nH]1,AC50,[16],23800 nM (active)
same,outcome,[16],inactive
same,outcome,[1],inactive
same,AC50,[3],24600 nM (active)
same,outcome,[3],inactive
same,outcome,[2],inactive
same,outcome,[4],inactive
same,AC50,[5],23900 nM (active)
same,outcome,[5],inactive
same,outcome,[9],inactive
same,outcome,[12],inactive
same,outcome,[13],inactive
same,outcome,[14],inactive
same,outcome,[17],inactive
same,outcome,[15],inactive
same,outcome,[20],inactive
CN[C@H]1CC[C@@H](c2ccc(Cl)c(Cl)c2)c2ccc(S(N)(=O)=O)cc21,outcome,[1],inactive
same,outcome,[2],inactive
O=c1[nH]cc(F)c(=O)[nH]1,AC50,[16],2480 nM (active)
same,AC50,[3],3240 nM (active)
same,AC50,[4],756 nM (active)
same,AC50,[5],696 nM (active)
same,outcome,[9],inactive
same,outcome,[12],inactive
same,outcome,[13],inactive
same,outcome,[14],inactive
same,outcome,[17],inactive
same,outcome,[15],inactive
same,outcome,[20],inactive
C=CCOC(=O)c1ccccc1C(=O)OCC=C,outcome,[1],inactive
Nc1nc(N)c2nc(CNc3ccc(C(=O)N[C@@H](CCC(=O)O)C(=O)O)cc3)cnc2n1,outcome,[1],inactive

# From PubChem BioAssay (EPA / NIEHS)
